HTT aggregate – mutant huntingtin aggregation inhibition; PC12 HttQ103-GFP aggregates, Acumen cytometry, 40 h; Potency, µM (doses to about 46.1 µM), without a hit: top-dose activity change, negative = inhibition, actives largely listed as inhibitors; 220,000 compounds, 1.1% hits; AID 1688; active = well fitted curve in the direction sought with a large enough effect; inconclusive = small, poorly fitted or top-dose-only effect, or another doubt; inactive = no such curve, though single readings can be large; an effect the other way counts as inactive or inconclusive; note: potency is the fitted concentration of half-maximal effect; % is set by controls: 0 for no effect and ±100 for the full control effect; nearly all actives have a fitted effect of over 60% in size
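Ecdysone-promoter PC12 model expressing HTT exon 1 Q103 fused to GFP, induced by tebufenozide at 100 nM final. Compounds titrated; aggregates sized 1–25 µm scored on a 488 nm laser cytometer.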
PNC inhibitor – perinucleolar compartment assembly inhibition; PC3M PTB-GFP, PNC prevalence imaging, 16 h; stronger effect = lower value; activity change (PNC), negative = inhibition, % at 10 µM; 140,000 compounds, 3.1% hits; AID 2417;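 active = readout at or below -70, meaning at least 70% loss of cells showing the perinucleolar compartment, a nuclear body marking cancer cells; inconclusive = readout between -30 and a set limit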;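 note: plate controls were DMSO wells for no effect and camptothecin positive control wells for full effect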
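Compounds are pinned in duplicate onto adhered PC3M cells stably expressing GFP-tagged PTB and incubated 16 h at 37 C. Cells are then fixed, nuclei stained with Hoechst, and PNC-positive cells counted.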
HPGD inh – HPGD (human) dehydrogenase inhibition; purified HPGD, NADH fluorescence kinetic, PGE2 substrate; 150,000 compounds, 4.3% hits; Potency, µM, for the others: at the highest dose activity change, negative = inhibition, usual class: inhibitors; P15428; note: potency is the fitted concentration of half-maximal effect; % is set by controls: 0 for no effect and ±100 for the full control effect
Target sequence (P15428 whole entry, looked up): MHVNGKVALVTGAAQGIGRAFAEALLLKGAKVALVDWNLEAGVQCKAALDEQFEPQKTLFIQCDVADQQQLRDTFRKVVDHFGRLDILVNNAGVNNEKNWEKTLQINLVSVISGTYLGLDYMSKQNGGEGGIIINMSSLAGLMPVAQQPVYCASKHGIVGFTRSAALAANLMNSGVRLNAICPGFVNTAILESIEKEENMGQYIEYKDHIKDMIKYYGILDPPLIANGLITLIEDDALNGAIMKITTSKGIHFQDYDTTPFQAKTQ
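20 nM HPGD preincubated 15 min at room temperature with compound in 50 mM Tris-HCl pH 8, 0.01% Tween 20. Started with 1 mM NAD+ and 30 uM prostaglandin E2; NADH fluorescence (360/450 nm) read 5 times over 30-s intervals, last minus first.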
RGS12 GoLoco inh – blocks human Gai1 binding to RGS12 GoLoco peptide, red readout; 230,000 compounds, 0.44% hits; Potency, µM (doses to about 61.6 µM), for the others: at the top dose activity, negative = inhibition, most hits filed as inhibitors; Gai1:RGS12 GoLoco peptide FP, rhodamine, 10 min; AID 880; active = well fitted inhibition curve with a large enough effect, not every such curve was filed as active; inactive = no such curve, though single readings can be large or run the other way; note: potency is the fitted concentration of half-maximal effect; % is set by controls: 0 for no effect and ±100 for the full control effect; nearly all actives have a fitted effect of over 30% in size
ALDH1A1 inh – inhibitors of human aldehyde dehydrogenase 1A1. P00352. Purified ALDH1A1, NADH fluorescence, propionaldehyde substrate. Potency, µM (doses to about 75.3 µM), for inactives: at the top dose activity, negative = inhibition, hits mostly inhibitors. 220,000 compounds, 7.3% hits;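 note: potency is the fitted concentration of half-maximal effect; plate controls were no enzyme wells and a reference inhibitor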
Target sequence (P00352 whole entry, looked up): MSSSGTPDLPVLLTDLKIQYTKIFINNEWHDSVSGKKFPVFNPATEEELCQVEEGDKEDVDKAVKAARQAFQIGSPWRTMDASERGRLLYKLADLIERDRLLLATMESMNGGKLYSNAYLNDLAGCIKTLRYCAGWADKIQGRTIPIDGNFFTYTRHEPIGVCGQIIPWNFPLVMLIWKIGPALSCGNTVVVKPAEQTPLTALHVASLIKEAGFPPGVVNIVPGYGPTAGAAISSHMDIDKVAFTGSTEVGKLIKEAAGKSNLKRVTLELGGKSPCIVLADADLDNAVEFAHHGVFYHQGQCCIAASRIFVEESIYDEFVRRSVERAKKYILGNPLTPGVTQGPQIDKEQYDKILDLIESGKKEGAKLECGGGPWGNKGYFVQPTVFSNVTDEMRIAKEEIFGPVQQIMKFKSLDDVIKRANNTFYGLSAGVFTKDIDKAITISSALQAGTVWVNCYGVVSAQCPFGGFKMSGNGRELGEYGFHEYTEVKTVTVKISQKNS
HTT ATP protect – protects HTT-Q103 PC12 cells, measured by ATP; AID 1471; 230,000 compounds, 0.14% hits; PC12 HTT-Q103 induced, cytoprotection, ATP luminescence, 40 h; Potency, µM (highest dose often 56.4 µM), inactives show cytoprotection (ATP increase), actives largely listed as activators; active = well fitted curve in the direction sought with a large enough effect; inconclusive = small, poorly fitted or top-dose-only effect, or another doubt; inactive = no such curve, though single readings can be large; an effect the other way counts as inactive or inconclusive; note: potency is the fitted concentration of half-maximal effect; % of control where 0% means no effect; nearly all actives have a fitted effect of over 45% in size
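Quantitative HTS on tebufenozide-induced (100 nM) PC12 cells expressing HTTQ103 exon 1–GFP; compounds tested as a concentration series; survival measured via cellular ATP.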
Starred values were filed as active, the others as inactive; ? = inconclusive; · = no result given; [ ] = another dose, or the depositor's remark. Rows were chosen to be rich in hits. Some 11% of all compounds tested hit in one or more screens of this group. Unless noted, calls come from the whole dose curve; as a rule, active = well fitted inhibition curve with a large enough effect (not every such curve was filed as active); inconclusive = small, poorly fitted or top-dose-only effect, or another doubt; inactive = no such curve, though single readings can be large or run the other way.

SMILES	HTT aggregate	PNC inhibitor	HPGD inh	RGS12 GoLoco inh	ALDH1A1 inh	HTT ATP protect
CSc1ccc(C(=S)N2CCN(C(c3ccccc3)c3ccccc3)CC2)cc1	2%	?	14µM*	-4%	2.4µM*	2%
CCCCCCCC(=O)OCCOC(=O)CCCCCCC	·	·	-3%	-2%	12%	·
CCn1c(C(=O)N2CCC(C(=O)NCc3cccs3)CC2)cc2sccc21	-3%	33	-4%	6%	-8%	-34%
NS(=O)(=O)c1ccc(NC(=S)NCc2ccc(Cl)cc2)cc1	5%	54	20µM*	1%	22µM*	9%
N#Cc1c(-c2ccccc2Cl)cc(-c2ccccc2)nc1Br	-5%	56	25µM*	-16%	-1%	·
O=C(Nc1ccc(C(=O)O)cc1)Nc1cccc([N+](=O)[O-])c1	1%	-8	-7%	6%	5%	·
Cc1ccc(Nc2nc(=O)c3cccnc3s2)c(Br)c1	34%[9.22 µM]	·	·	-8%	·	-28%[10 µM]
COc1cc(OC)c(C2=NOC(C(=O)N3CCc4ccccc4C3)C2)cc1Cl (stereo not given)	?	7	11µM*	6%	-12%	-23%[10 µM]
C/C(CCN1CCCc2nc(C)c(C)cc21)=N\OC[C@@H](C)[C@H](OCc1ccccc1)C(C)C	·	·	·	·	-10%[13.5 µM]	-10%[10 µM]
CCN(CC)C(=O)C(=O)c1cccn1-c1cccc(-n2cccc2C(=O)C(=O)N(CC)CC)c1C#N	-6%	44	-10%	6%	13%	-8%
O=C1C=C(c2ccccc2)OC(=O)C1C(=O)c1ccccc1 (stereo not given)	-4%[9.22 µM]	-100*	-18%	1%	?	-8%[10 µM]
Cc1nn(C(C)C(=O)O)c(=O)c2ccccc12 (stereo not given)	0%[9.22 µM]	·	·	18%	3%	-3%[10 µM]
CN(C)c1ncc([N+](=O)[O-])cc1C(F)(F)F	-1%[9.22 µM]	·	·	1%	14µM*	-11%[10 µM]
O=c1[nH]c(CSc2nc3ccccc3s2)nc2ccccc12	-21%[9.22 µM]	·	·	4%	·	11%[10 µM]
COc1ccccc1C(=O)NC(=Nc1nc2ccccc2o1)NC(=O)c1ccccc1OC	10µM*	-82*	-24%	22%	-5%	-18%[10 µM]
Cc1cc(C)n2nc(C(=O)OCC(=O)Nc3ccc4c(c3)OCO4)nc2n1	0%	-94*	-15%	-8%	0%	-4%[10 µM]
CCOC(=O)c1ccc(NCCOC)c([N+](=O)[O-])c1	12%	·	·	0%	?	-5%
S=c1[nH]nc(Nc2cccc(Cl)c2)s1	2%	·	·	-4%	2.5µM*	-23%
CCCn1[nH]cc(SC)c(=O)c1=O	4%	?	-6%	-1%	22µM*	-2%
CCOc1ccc(N2C(=O)CC(SCCN)C2=O)cc1 (stereo not given)	15%	26	-6%	-29%	3.2µM*	-84%
Cc1ccc(NCc2nnc(SCC(N)=O)n2CCc2ccccc2)cc1	-16%	-2	-24%	-100%	?	7%[10 µM]
O=C(CSc1ncnc2c1oc1ccccc12)N1CCc2ccccc2C1	4%	-12	4µM*	5%	-3%	2%
CC1CCc2sc(C(=O)NN)cc2C1 (stereo not given)	-1%	·	·	-1%	7.1µM*	-21%
CCOC(=O)C1=C(c2cccc(Oc3ccccc3)c2)NC(=S)NC1C (stereo not given)	11µM*	3	-26%	9%	0.32µM*	-9%
OC(C#CCN1CCCC1)c1ccccc1 (stereo not given)	-8%	-87*	-7%	6%	?	8%
SMILES	HTT aggregate	PNC inhibitor	HPGD inh	RGS12 GoLoco inh	ALDH1A1 inh	HTT ATP protect
CCC(=O)Nc1ccc(C(=O)CSc2nc(N)cc(N)n2)cc1	20%[9.22 µM]	·	·	1%	·	7%[10 µM]
C=CCN1c2ccccc2[C@]23C[C@@H](C(=O)OC)N(S(=O)(=O)c4c(C)noc4C)C2=NC(C(=O)OC)=C(C(=O)OC)[C@H]13	·	·	3%	5%[14.2 µM]	3%[13.5 µM]	-10%[10 µM]
O=C(CSc1ccc(-c2cccs2)nn1)N1CCCCCC1	1%	?	11µM*	11%	-5%	-6%[10 µM]
CCOc1ccccc1Nc1nnc(SCC(=O)Nc2nc(-c3ccc(OC)cc3)cs2)s1	3%	·	·	11%	25µM*	26%
O=C(/C=C/c1cccs1)Nc1nc(-c2ccccc2)cs1	35µM*	15	-14%	-7%	3%	-21%[10 µM]
Nc1ncnc(NCc2ccccc2)c1[N+](=O)[O-]	11µM*	-6	-13%	6%	-5%	·
Cc1ccc(/C=N/NC(=O)CSc2nnc(-c3ccc(Cl)cc3)n2-c2ccccc2)o1	5%	?	?	-3%	10µM*	-12%[10 µM]
C=CCc1ccc(OCCCCNC(C)CC)c(OC)c1 (stereo not given)	-6%	-23	1%	5%	?	-5%[10 µM]
CC(=O)NC(=S)Nc1ccc2oc(=O)ccc2c1	-8%[9.22 µM]	·	·	-2%	8.9µM*	-17%[10 µM]
CCNc1ncc2nc(-c3ccc(Cl)cc3)c(=O)n(C[C@H]3CCCO3)c2n1	·	·	·	-1%	?	-51%
CCN(CC)c1ccc(C2C(C(=O)OC)=C(C)NC(C)=C2C(=O)OC)cc1	31%	-18	?	-12%	?	4%[10 µM]
Cc1nonc1C1CCCN1C(=O)c1cc(COc2ccc(F)cc2F)on1 (stereo not given)	12%[9.22 µM]	·	·	-4%	2%	1%[10 µM]
Cn1c2c(c(=O)n(C)c1=O)C(NC(=O)C(C)(C)C)(C(F)(F)F)C(=O)N2 (stereo not given)	13%	-4	-11%	8%	3%	-8%
CN(C)Cc1ccccc1-c1cc(N(C)Cc2ccco2)ncn1	·	·	·	4%	?	22%
Cc1cc(C(=O)N2CCN(c3ccc(C(F)(F)F)cn3)CC2)c(C)o1	-15%[9.22 µM]	·	·	-1%	-4%	27%[10 µM]
O=C(Nc1ccc(F)cc1)N1CCC(c2nc3c(nnn3Cc3cccc(Cl)c3)c(=O)[nH]2)CC1	16%	19	8.9µM*	4%	12%	-19%[10 µM]
O=C(CCCn1c(SCC(=O)NC2CCCCC2)nc2ccccc2c1=O)NCC1CCCO1 (stereo not given)	13%	-8	?	0%	?	-8%
O=C1C(=O)N(CCN2CCOCC2)C(c2ccccn2)/C1=C(/O)c1ccccc1 (stereo not given)	0%	-27	-20%	15%	3.5µM*	-36%
CC(C)OCC(O)CSc1ccccn1 (stereo not given)	-4%	30	18µM*	-4%	-3%	13%
Cc1cc(NS(=O)(=O)c2ccccc2)cc(Cl)c1O	?	10	-26%	-54%	7.1µM*	-9%
O=C(NC1CCCCC1)C(c1ccncc1)N(C(=O)Cc1cccs1)c1ccccc1 (stereo not given)	-8%[9.22 µM]	·	·	14%	2%	15%[10 µM]
COCCNC(=O)c1c(N)sc2c1CCCC2	5%	7	?	84%	?	0%

High-throughput results as filed in PubChem BioAssay.
